Test results taken from PubChem BioAssay AID651785 (The Scripps Research Institute Molecular Screening Center, 2012).
The campaign covered roughly 2,400 compounds. About 950 (40%) were called active. The list is a sample of the results. Values without a mark were called inactive. Cut-off read from the data, not from the text of the source: active = inhibition above about 49%; inactive = the rest.

What follows are compounds tested against Trace amine-associated receptor 1 (Homo sapiens) (UniProt Q96RJ0) (assay: TAAR1 receptor blockers, repeat testing – cell-based, fluorescence, confirmation (AID 651785;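 note: CHO-Ga16 host cells challenged with agonist PEA near its EC80; 0% = agonist at EC80 plus vehicle and 100% = vehicle with no agonist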)). Conditions: TAAR1-expressing cells, fluorescence antagonist read-out; at 3 µM; stronger effect = higher value.
Sequence of Trace amine-associated receptor 1 (Homo sapiens) (Q96RJ0 whole entry, looked up, the tested form may be a part): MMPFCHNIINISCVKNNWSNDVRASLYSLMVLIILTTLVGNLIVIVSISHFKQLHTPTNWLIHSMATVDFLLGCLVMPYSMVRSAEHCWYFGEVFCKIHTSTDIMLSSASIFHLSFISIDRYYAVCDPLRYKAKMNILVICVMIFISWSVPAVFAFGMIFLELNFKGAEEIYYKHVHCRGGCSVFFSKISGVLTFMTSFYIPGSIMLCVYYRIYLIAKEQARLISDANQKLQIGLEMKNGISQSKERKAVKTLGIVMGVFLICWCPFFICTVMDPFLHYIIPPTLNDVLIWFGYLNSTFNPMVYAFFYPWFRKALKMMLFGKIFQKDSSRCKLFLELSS

Row | Structure (SMILES) | inhibition
1 | C/C(=N\Nc1ncc(Cl)cc1Cl)c1ccc(S(=O)(=O)NCc2ccco2)cc1 | 33%
2 | O=C(N/N=C/c1ccc(OC(=O)c2ccccc2Cl)cc1)c1ccc(O)cc1 | 57% (active)
3 | Cc1ccc(NC(=O)c2ccc(CSc3ncnc4nc[nH]c34)cc2)c(C)c1 | 25.9%
4 | COc1ccc(NC(=O)C2CCCN(S(=O)(=O)c3cccc4cccnc34)C2)cc1OC (stereo unspecified) | 45.3%
5 | COc1ccc(CCNC2=C(Cl)C(=O)N(Cc3ccccc3)C2=O)cc1OC | 50.8% (active)
6 | COc1cc(OC)cc(C(=O)OCC(=O)Nc2sccc2C(N)=O)c1 | 48.2%
7 | O=C(O)c1ccc(NC(=O)c2cn(-c3ccccc3)nc2-c2ccc(Cl)cc2)cc1 | 46.9%
8 | CCCCNc1c(-c2cccc(Sc3ccc(OC)cc3)c2)nc2ccccn12 | 61.9% (active)
9 | CCOc1cc(/C=N/NC(=O)c2cc(-c3ccccc3)nc3ccccc23)ccc1O | 44.9%
10 | O=C(N/N=C/c1ccc(Cl)c(Cl)c1)c1ccc2nc[nH]c2c1 | 52.9% (active)
11 | CCc1ccc2c(c1)NC(=O)C2(C)Cc1ccc(OC(F)(F)F)cc1 (stereo unspecified) | 44.5%
12 | COc1ccc(CN(C)C(=O)c2cc(-c3ccc(C)cc3C)nc3ccccc23)c(OC)c1OC | 53.7% (active)
13 | O=C(COC(=O)c1c2c(nc3ccccc13)CCCC2)c1ccc(Br)s1 | 41%
14 | COc1ccc2[nH]c(=O)c(CN(Cc3cccnc3)S(=O)(=O)c3ccccc3F)cc2c1 | 55% (active)
15 | CSc1nc(-c2ccccc2)nc(C(Cl)Cl)n1 | 36.6%
16 | O=C(NCCN1CCOCC1)c1ccc(/C=C2\Sc3ccccc3N(Cc3ccc(F)cc3)C2=O)cc1 | 52.2% (active)
17 | Cc1cccc(C)c1NC(=O)CNC(=O)C1CCCC1 | 2.87%
18 | Cc1cccc(NC(=O)c2ccc(COc3ccccc3[N+](=O)[O-])o2)n1 | 35%
19 | Cc1cc(Br)ccc1NC(=O)c1cnc(N2CCN(c3ccccn3)CC2)c2ccccc12 | 55.2% (active)
20 | CCOc1ccc(NC(=O)N2CC=C(n3c(=O)[nH]c4ccccc43)CC2)cc1 | 39.5%
21 | OC(c1ccccc1)(c1ccccc1)C1CCN(CCCOc2ccc(-c3ccsc3)cc2)CC1 | 43.2%

Row | Structure (SMILES) | inhibition
22 | CSC(=S)N/N=C/c1c[nH]c2ccccc12 | 65.5% (active)
23 | COc1ccc(C(=O)Nc2ccccc2C(=O)N/N=C/c2ccc(O)c(OC)c2)cc1 | 45.9%
24 | O=C(OCC(=O)N(CCc1ccccc1)Cc1ccccc1)c1ccccc1[N+](=O)[O-] | 47.4%
25 | COc1cc(SC#N)ccc1N=Cc1c(C)[nH]n(-c2ccc(C)cc2)c1=O | 67.6% (active)
26 | CC(C)N(Cc1ccccc1)C(=O)COC(=O)c1ccccc1SCC(=O)N1CCCC1 | 52.8% (active)
27 | Cc1nn(-c2ccccc2)c(C)c1NC(=O)COC(=O)c1cc(Cl)ccc1O | 56.2% (active)
28 | Fc1ccc(/C=N/Nc2nc(-c3cccnc3)nc3ccccc23)cc1 | 41.7%
29 | O=C1c2ccccc2C(=O)N1CCC#Cc1ccc2cc(C3(O)CCCCC3)oc(=O)c2c1 | 69.5% (active)
30 | CC(=O)c1ccccc1OCc1ccc(C(=O)c2ccccc2)cc1 | 56.3% (active)
31 | CCOC(=O)C1=C(NC(=S)NC(=O)c2ccccc2)c2ccccc2CC1(C)C | 42.7%
32 | Cn1c(C(=O)NCCc2ccsc2)cc2c(=O)n(C)c3ccccc3c21 | 38.8%
33 | C[C@H](O)[C@@H]1C(=O)N2CCc3c([nH]c4c(-c5ccc6c(c5)OCO6)cccc34)[C@@H]2C[C@@H]1N(C)C(=O)c1ccco1 | 37.4%
34 | COc1ccc(CCNC(=O)C(=O)NCC2OCCN2S(=O)(=O)c2ccc(OC)c(C)c2)cc1 (stereo unspecified) | 26.8%
35 | CC(=O)n1cc([C@H]2C=C(C(=O)N3CCOCC3)O[C@@H](OCc3ccc(CO)cc3)C2)c2ccccc21 | 40.4%
36 | O=C(NCCN1C(=O)S/C(=C\c2cccnc2)C1=O)c1ccc(S(=O)(=O)N2CCCC2)cc1 | 29.7%
37 | CCOC(=O)C1C(c2ccc(OC)c(OC)c2)c2c([nH][nH]c2=O)CC1(C)O (stereo unspecified) | 38.7%
38 | COc1ccc(-c2cc(C(=O)Nc3ccccc3O)c3ccccc3n2)cc1 | 59% (active)
39 | COc1cc2ccccc2cc1C(=O)Nc1ccc(NC(=O)c2cccs2)cc1 | 45.9%
40 | COc1ccc(S(=O)(=O)N(CC(=O)NCc2ccco2)c2ccc(F)cc2)cc1 | 39.1%
41 | COC(=O)C1=C(C)N(Cc2ccc(F)cc2)C(=S)NC1c1cccc(Cl)c1 (stereo unspecified) | 36.5%
42 | COc1ccc(C(=O)Oc2ccc(-c3nnco3)cc2)cc1S(=O)(=O)N1CCOCC1 | 47.2%

Row | Structure (SMILES) | inhibition
43 | CCN=C1SC(CC(=O)Nc2ccc(C)cc2)C(=O)N1CC (stereo unspecified) | 59.2% (active)
44 | Cc1cc(C(C)(C)C)oc1C(=O)N(CC(=O)NC1CCCC1)Cc1ccc(Cl)cc1 | 43.7%
45 | COc1ccc(CC(=O)Nc2c(C(N)=O)oc3ccccc23)cc1 | 28.8%
46 | Cc1ccc2cccc(OCCCOc3ccccc3CO)c2n1 | 26.4%
47 | O=C(CN1CCCSc2ccccc21)N1CCN(S(=O)(=O)c2cccc(F)c2)CC1 | 34.9%
48 | COc1ccc(-c2cc(C(=O)N(C)Cc3ccc(OC)c(OC)c3OC)c3ccccc3n2)cc1OC | 56.9% (active)
49 | CCOc1ccc(N2CC(C(=O)N/N=C/c3sccc3C)CC2=O)cc1 (stereo unspecified) | 9.4%
50 | O=c1[nH]c(CSc2ncc(-c3ccc(F)cc3)n2Cc2ccco2)nc2ccccc12 | 54% (active)
51 | CSCCC(NC(=O)COc1ccccc1)C(=O)OCCOc1ccc(Br)cc1 (stereo unspecified) | 17.8%
52 | Clc1ccc(Nc2ncnc3c2nnn3Cc2ccccc2)cc1 | 31%
53 | COc1ccc(S(=O)(=O)N2CCCC(C(=O)Nc3ccc(NC(=O)c4ccccn4)cc3)C2)cc1 (stereo unspecified) | 56.2% (active)
54 | CC(=O)Nc1ccc(NC(=O)COC(=O)C2CCC(C(C)(C)C)CC2)cc1 (stereo unspecified) | 52.9% (active)
55 | COc1ccc(OC)c2[nH]c(=O)c(CCNC(=O)C(=O)c3c[nH]c4ccccc34)cc12 | 49.5% (active)
56 | C=CCc1cc(S(=O)(=O)c2ccc(O)c(CC=C)c2)ccc1O | 26.4%
57 | O=C(CCc1ccccc1)Nc1cccc(-c2nnc(-c3ccco3)o2)c1 | 49.1% (active)
58 | COc1ccc(NC(=O)c2cc(-c3ccc(C)o3)nc3ccccc23)cc1 | 41.2%
59 | O=C(COC(=O)CCCSc1nc2ccccc2[nH]1)Nc1ccc(Oc2ccccc2)cc1 | 50.7% (active)
60 | Cc1ccccc1NC(=O)Cc1nc(COC(=O)C(C)(C)Oc2ccc(Cl)cc2)cs1 | 58.9% (active)
61 | Nc1nonc1-n1nnc(C(=O)N/N=C/c2c[nH]c3ccccc23)c1-c1ccccc1 | 33.6%
